Compound activity as filed in PubChem.
This is a sample that favours compounds with a hit; in the whole collection about 7.6% have one here.
Giardia killer: Giardia lamblia killing; Giardia lamblia trophozoite viability; activity change, % at 7.66 µM, hits read low; actives 0.15% (n = 340,000); in the data active = activity change below about -80%; inconclusive = between about -30% and that limit;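 also: parasites exposed to compound for two days anaerobically before the ATP read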
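Luminescence from cellular ATP indicates surviving trophozoites (100 cells/well) following 48 hrs anaerobic compound treatment at 37 deg C; signal develops 15-30 min at room temperature.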
BRCA1 expr act: increases BRCA1 expression. MCF7-BRCA1-FFLuc reporter, luminescence, 48 h; response scale: scaled: vehicle 0%, 10 µM genistein 100%. Potency, µM (highest dose often 46.1 µM), most hits filed as activators. actives 1.1% (n = 380,000). AID 624202; also: nearly all actives have a fitted effect of over 80% in size
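MCF7-BRCA1-FFLuc, 2000 cells/well; 2 h attach, 37 °C/5% CO2; compound 48 h; luciferase substrate 15 min; luminescence end-point. Norm. to genistein 10 microM max activation and DMSO; concentration-response curves fitted.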
RORgamma inh: blocks mouse ROR gamma transcriptional activity; P51450; Drosophila S2 Gal4-RORgamma UAS-luciferase reporter, 20 h; Potency, µM (titrated, usually from 53.6 µM), hits mostly inhibitors; actives 5.4% (n = 310,000); also: nearly all actives have a fitted effect of over 60% in size
Target sequence (P51450 whole entry, looked up, the tested form may be a part): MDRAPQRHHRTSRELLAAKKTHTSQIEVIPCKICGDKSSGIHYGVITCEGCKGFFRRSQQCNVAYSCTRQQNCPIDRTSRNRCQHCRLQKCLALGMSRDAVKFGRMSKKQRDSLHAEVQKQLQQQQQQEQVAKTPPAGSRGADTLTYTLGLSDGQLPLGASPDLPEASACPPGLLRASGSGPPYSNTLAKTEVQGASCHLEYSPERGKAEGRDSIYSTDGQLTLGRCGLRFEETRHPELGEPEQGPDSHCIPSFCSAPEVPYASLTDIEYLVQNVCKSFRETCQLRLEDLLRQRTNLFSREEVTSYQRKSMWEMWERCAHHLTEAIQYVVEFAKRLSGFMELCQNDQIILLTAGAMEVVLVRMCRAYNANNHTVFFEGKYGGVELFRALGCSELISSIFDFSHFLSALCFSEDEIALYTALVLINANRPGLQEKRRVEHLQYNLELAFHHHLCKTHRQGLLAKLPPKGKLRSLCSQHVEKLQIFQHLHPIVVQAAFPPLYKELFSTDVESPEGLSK
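Stably transfected Drosophila Schneider cells are the test system, with ROR gamma fused to Gal4 and luciferase under UAS control; luminescence is read after 20 hr of 700 uM copper sulfate induction at ambient temperature.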
VP16 counter: inhibits Gal4-VP16 luciferase reporter, ROR gamma counter-screen. Potency, µM (titrated, usually from 53.6 µM), hits mostly inhibitors. actives 3.5% (n = 310,000). Drosophila S2 Gal4-VP16 UAS-luciferase, luminescence, 20 h;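 also: Gal4-VP16 expression switched on by copper sulfate through the metallothionein promoter; nearly all actives have a fitted effect of over 50% in size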
ELG1 repair inh: ELG1-dependent DNA repair inhibition. HEK293T ELG1-luciferase reporter, luminescence, 16 h; DNA damage induced by 5-fluorouridine. Potency, µM (top dose mostly 46.1 µM), usual class: inhibitors. actives 2.3% (n = 330,000). AID 504467; also: nearly all actives have a fitted effect of over 55% in size
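Overnight (16 hr) co-exposure of 2,000 cells/well to 5-fluorouridine and compound at 37 °C preceded detection. Luciferase was quantified via ONE-Glo luminescence; loss of signal denotes inhibition.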
p53 reactivator: re-activators of mutant p53 | H1299 p53-A138V BP100-luciferase reporter, luminescence, 24 h | Potency, µM (series often up to 92.2 µM), most hits filed as activators | actives 0.063% (n = 320,000); also: nearly all actives have a fitted effect of over 45% in size
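p53-null H1299 cells stably carrying temperature-sensitive p53-A138V and a BP100-luciferase reporter were pinned with compounds (4-point, 1:5 series) and held 24 hrs at 37 deg C. Luminescence was read 10 min after detection reagent.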
Of the large screens only hits and unclear results are named; the others gave an inactive call; ! = not confirmed by another sample. Unless noted, calls follow the shape of the dose curve; as a rule, active = well fitted curve in the direction sought with a large enough effect; inconclusive = small, poorly fitted or top-dose-only effect, or another doubt; inactive = no such curve, though single readings can be large; an effect the other way counts as inactive or inconclusive.

COCCNc1c2c(nc3c(-c4ccccc4)c(C)nn13)CCC2	ELG1 repair inh inconclusive
Cc1cc([N+](=O)[O-])ccc1NC(=S)NC1CCCC1	none
COc1ccc(CN2C(=O)CS/C2=N/N=C/c2ccccc2)cc1	BRCA1 expr act 4µM, p53 reactivator inconclusive
COCCCNC(=O)c1c(N)n(/N=C/c2ccccn2)c2nc3ccccc3nc12	ELG1 repair inh 4.6µM
CCc1c(C(=O)Nc2ncn(Cc3cccc(C)c3)n2)csc1C	RORgamma inh 4µM, VP16 counter 13µM
CCNC(=O)CC1C(=O)N(c2ccccc2)C(=O)N1CCc1ccc(OC)cc1 (configuration not stated)	none
Cc1noc(C)c1S(=O)(=O)N1CCCC(C(=O)Nc2ccc(Cl)cn2)C1 (configuration not stated)	ELG1 repair inh 16µM
CC(C)=CC(=O)N1CCCc2ccccc21	none
CC(=O)Oc1cc(OC(C)=O)c2c(c1)OC(c1ccc(OC(C)=O)c(OC(C)=O)c1)C(OC(C)=O)C2 (configuration not stated)	VP16 counter 16µM! (no result: Giardia killer, BRCA1 expr act, ELG1 repair inh, p53 reactivator)
CCN(CC)S(=O)(=O)c1ccc(N2CCOCC2)c(NC(=O)c2cccc(C#N)c2)c1	ELG1 repair inh inconclusive
O=C(CSc1nc(-c2ccccc2)cc(C(F)(F)F)n1)c1cccc([N+](=O)[O-])c1	ELG1 repair inh 18.4µM
O=C(NCC(c1cccs1)N1CCOCC1)c1cn(-c2ccccc2)nc1-c1ccccc1 (configuration not stated)	ELG1 repair inh inconclusive (no result: RORgamma inh, VP16 counter)
CCc1ccc(-c2nc(CS(=O)CC(=O)O)c(C)o2)cc1 (configuration not stated)	ELG1 repair inh inconclusive
Cc1ccc(Cn2c(SCCN3CCCCC3)nc3c2c(=O)[nH]c(=O)n3C)cc1	none
CCC1CCCCN1c1ccc([N+](=O)[O-])cc1/C=N/NC(=O)Cn1c2ccccc2c(=O)c2ccccc21 (configuration not stated)	none
COc1ccc(NC(=O)c2ccc3c(=O)n(-c4ccc(OC)cc4OC)c(=S)[nH]c3c2)cc1	RORgamma inh 5.01µM, VP16 counter 11.2µM, ELG1 repair inh inconclusive
CC(=O)NC(CC(=O)OCC(=O)c1cc(C)ccc1C)c1ccccc1 (configuration not stated)	none (no result: RORgamma inh, VP16 counter)
CCc1nc2ccccc2c(C(=O)OCC(=O)NC2CC2)c1C	none (no result: RORgamma inh, VP16 counter)
Cc1ccc(/C=N/NC(=O)Cn2nc(C)c([N+](=O)[O-])c2C)o1	none
Cc1onc(-c2ccccc2)c1C(=O)NC1CCCCC1C (configuration not stated)	none (no result: Giardia killer, RORgamma inh, VP16 counter, ELG1 repair inh, p53 reactivator)
O=C(CSCc1ccccc1Cl)Nc1ccc(C(=O)O)cc1	none (no result: p53 reactivator)
CC(C)Cc1nc2oc3c(NCC(C)O)ncnc3c2c2c1CCCC2 (configuration not stated)	ELG1 repair inh 15µM
Cn1cc(/C=C(\C#N)C(=O)Nc2ncc(Cc3cccc(Cl)c3)s2)c2ccccc21	RORgamma inh 3.2µM, VP16 counter 1.4µM (no result: Giardia killer, BRCA1 expr act)
CCOC(=O)N1CCN(Cc2c(F)cccc2F)CC1	none
O=C1c2ccccc2NC(c2ccc(Cl)cc2Cl)N1O (configuration not stated)	RORgamma inh 3.5µM, VP16 counter 10µM
Cc1ccc(NS(=O)(=O)c2cccc(C(=O)N(C)Cc3cccs3)c2)cc1	none (no result: RORgamma inh, VP16 counter)
CCOC(=O)c1c(NC(=O)/C=C\C(=O)O)sc(C)c1-c1ccccc1	RORgamma inh inconclusive
CC1CC2(CC(C)(C(=O)CSc3n[nH]c(-c4ccccc4Cl)n3)OC2=O)C(=O)O1 (configuration not stated)	RORgamma inh 10µM, VP16 counter inconclusive
CCNC(=S)N(CCc1c(C)[nH]c2ccc(OC)cc12)Cc1cccnc1	none
Cc1cccc(NC(=S)NC2CCN(Cc3ccccc3)CC2)c1C	RORgamma inh inconclusive
Cc1[nH]n(-c2ccccc2)c(=O)c1N=Nc1nccs1	RORgamma inh 5.6µM, VP16 counter 5.6µM, ELG1 repair inh inconclusive, p53 reactivator inconclusive
CCC(=O)NC(c1cccs1)c1cc(Cl)c2cccnc2c1O (configuration not stated)	none
Cc1cc(C)nc(N/N=C/C(Cl)=C/c2ccccc2)n1	BRCA1 expr act 10µM, VP16 counter inconclusive, ELG1 repair inh inconclusive
Cc1ccc(CCC(=O)Nc2ccc(Cl)cc2)o1	none (no result: p53 reactivator)
COc1ccc(NS(=O)(=O)c2ccc(O)c(C(=O)OCC(=O)N3CCCCC3)c2)cc1	none (no result: RORgamma inh, VP16 counter)
CCCCN(CC)C(=O)CCNS(=O)(=O)c1ccc2c(c1)c(=O)n(C)c(=O)n2C	none (no result: Giardia killer, RORgamma inh, VP16 counter, ELG1 repair inh, p53 reactivator)
CCS(=O)(=O)N1CCN(C(=O)CCC2CCCC2)CC1	none
Nc1cc(Cl)nc(N/N=C/c2c(O)ccc3ccccc23)n1	RORgamma inh 0.631µM, VP16 counter 11.2µM, ELG1 repair inh inconclusive, p53 reactivator inconclusive
COc1ccccc1C(=O)Nc1ccc2c(c1)nc(CCNC(C)=O)n2C	BRCA1 expr act 10µM, ELG1 repair inh inconclusive, p53 reactivator inconclusive (no result: VP16 counter)
CCCCN(c1nc2ccccc2nc1Cl)S(=O)(=O)c1ccc(C)cc1	VP16 counter 2.5µM, ELG1 repair inh inconclusive
Cc1cc(C)c2nc(N3CCC(C(=O)N4CCN(C(=O)c5ccco5)CC4)CC3)sc2c1	ELG1 repair inh 16.4µM
Cc1ccnc(Nc2nc(-c3ccc(Cl)cc3)cs2)c1	BRCA1 expr act inconclusive, VP16 counter inconclusive, ELG1 repair inh inconclusive
O=C(N/N=C/c1ccc[nH]1)c1cc(-c2cccs2)nc2ccccc12	RORgamma inh 2.8µM, VP16 counter 6.3µM, ELG1 repair inh inconclusive
COc1ccc(C)cc1NC(=O)CCCN1C(=S)NC(C)(C)CC1C (configuration not stated)	RORgamma inh 1µM, VP16 counter 4.5µM
COc1ccc(/C=N/NC(=O)c2cccc([N+](=O)[O-])c2)c2ccccc12	Giardia killer inconclusive, RORgamma inh inconclusive, VP16 counter inconclusive
CCn1c(O)c(/C=N/N=C/c2ccccc2)c2ccc(C3=NNC(=O)CC3)cc21	ELG1 repair inh 26µM
COc1c(C)cc(Br)cc1C(=O)Nc1ccc(S(N)(=O)=O)cc1	none
CCNC(=S)N1CCN=C1Nc1nc(C)cc(C)n1	RORgamma inh 18µM, ELG1 repair inh inconclusive
O=C(NNC1=Nc2cccc3cccc1c23)c1ccccc1Br	RORgamma inh 0.71µM, VP16 counter 1.1µM
